The nature of assay [1]: cAMP Responsive Elements (CRE) small molecule antagonists, cell-based qHTS assay: qHTS cell viability counter screen (AID 2060913). Further: nearly all actives have a fitted effect of over 40% in size. A digest of the protocol:
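Cytotoxicity counter screen multiplexed with the CRE-bla antagonist read: HEK293T cells in DMEM with dialyzed FBS and 25 mM HEPES were treated 3 hrs under 0.25 uM final NKH477, then viability measured by CellTiter-Glo luminescence.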
On the technique in general: In qHTS, concentration-response curves come from the screen itself.

Assay [2] is described as follows: cAMP Responsive Elements (CRE) small molecule agonists, cell-based qHTS assay: qHTS cell viability counter screen (AID 2060914). Further: nearly all actives have a fitted effect of over 50% in size. In short, it runs like this: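 HEK 293T CRE-bla; DMEM + 10% dialyzed FBS, 25 mM HEPES; 18 h pre-incubation; compound 3 h, 37 °C/5% CO2; CellTiter-Glo added after reporter read; luminescence after 30 min RT.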

The structures appear in SMILES notation. Inconclusive results are not listed. A number with no mark means an inactive call. Calls of active or inactive are those of the source. The call rests on the fitted dose curve; in most records, active means well fitted cell-killing curve with a large enough effect in the repeat runs; inconclusive means weak or mixed curves, or effect the other way; inactive means flat fitted curve, though single readings scatter.
On the % scale 0 is the no-effect control and ±100 the full control effect.

Regarding `COc1c2occc2cc2ccc(=O)oc12`, the Potency entry in assay [1] and in assay [2] was “inactive” each time.
For the compound `O=C(c1ccc(F)cc1)C1CCN(CCn2c(=S)[nH]c3ccccc3c2=O)CC1`, the Potency entry in assay [1] and in assay [2] was “inactive” throughout.
As to `C1C2OC2C2C1C1CC2C2OC12` (centres undefined), the Potency result in assay [1] and in assay [2] was “inactive” each time.
On to `OCCCCCCCl`, for which the Potency result in assay [1] and in assay [2] was “inactive” in each case.
Consider `Cc1cc2c(s1)Nc1ccccc1N=C2N1CCN(C)CC1`, for which the Potency result in assay [1] and in assay [2] was “inactive” throughout.
Turning to `O=[N+]([O-])c1cc(N(CCO)CCO)ccc1NCCO`, the Potency result in assay [1] and in assay [2] was “inactive” each time.
Turning to `O=C(O)COc1ccc2ccccc2c1`, the Potency entry in assay [1] and in assay [2] was “inactive” throughout.
As for `CCc1ncc(C)[nH]1`, the Potency result in assay [1] and in assay [2] was “inactive” each time.
As for `Cc1ccc(C(C)(C)C)cc1`, the Potency entry in assay [1] and in assay [2] was “inactive” throughout.
For the compound `C/C=C(\C)C(=O)OCc1ccccc1`, the Potency result in assay [1] and in assay [2] was “inactive” in each case.
Take `Cc1cc(Cc2ccc(N)c(C)c2)ccc1N`: the Potency entry in assay [1] and in assay [2] was “inactive” throughout.
Consider `O=c1cc(-c2ccccc2)oc2ccccc12`, for which the Potency entry in assay [1] and in assay [2] was “inactive” each time.
On to `C[C@]12C=CC(=O)C=C1CC[C@@H]1[C@@H]2[C@@H](O)C[C@@]2(C)[C@H]1CC[C@]2(O)C(=O)CO`, for which the Potency entry in assay [1] and in assay [2] was “inactive” in each case.
On to `CC1(C)C(C=C(Cl)Cl)C1C(=O)OCc1cccc(Oc2ccccc2)c1` (centres undefined), for which the Potency result in assay [1] and in assay [2] was “inactive” in each case.
As to `CCCCN(CCC(=O)OCC)C(C)=O`, the Potency entry in assay [1] and in assay [2] was “inactive” in each case.
On to `COc1ccc(N=[N+]([O-])c2ccc(OC)cc2)cc1`, for which the Potency result in assay [1] and in assay [2] was “inactive” each time.
`O=C1CCCCC1C1CCCCC1` (centres undefined): the Potency result in assay [1] and in assay [2] was “inactive” in each case.
On to `Cc1c(N)cccc1C(F)(F)F`, for which the Potency result in assay [1] and in assay [2] was “inactive” in each case.
As for `[O-][n+]1cccc(CO)c1`, the Potency result in assay [1] and in assay [2] was “inactive” each time.
As to `CCCOC(=O)c1cc(O)c(O)c(O)c1`, the Potency entry in assay [1] and in assay [2] was “inactive” each time.
In the case of `CCOCCC(=O)OCC`, the Potency entry in assay [1] and in assay [2] was “inactive” in each case.
For the compound `CCCCCCCCCCCCCCN(CCO)CCO`, the Potency entry in assay [1] and in assay [2] was “inactive” throughout.
Take `NC[C@H]1O[C@H](O[C@H]2[C@H](O)[C@@H](O[C@H]3O[C@H](CO)[C@@H](O)[C@H](N)[C@H]3O)[C@H](N)C[C@@H]2N)[C@H](O)[C@@H](O)[C@@H]1O`: in assay [1], the viability change, negative = cytotoxic was -0.639% [at 8.39 µM]. Also, in assay [2], the activity change, negative = cytotoxicity was 14.7% [at 8.39 µM].
Turning to `OCCOc1ccc(OCCO)cc1`, the Potency entry in assay [1] and in assay [2] was “inactive” throughout.
For `CC1=NC(C)OC1C` (centres undefined), the Potency result in assay [1] and in assay [2] was “inactive” each time.
Take `CCC(=O)O`: the Potency result in assay [1] and in assay [2] was “inactive” in each case.
Turning to `CCCCN(CCCC)CCCOC(=O)c1ccc(N)cc1`, the Potency result in assay [1] and in assay [2] was “inactive” throughout.
As for `CS(=O)(=O)c1ccc(Cl)cc1`, the Potency result in assay [1] and in assay [2] was “inactive” each time.
As for `O=Cc1cc2ccccc2o1`, the Potency entry in assay [1] and in assay [2] was “inactive” throughout.
On to `CC(C)(C)NC(=O)[C@H]1CC[C@H]2[C@@H]3CC[C@H]4NC(=O)C=C[C@]4(C)[C@H]3CC[C@]12C`, for which the Potency entry in assay [1] and in assay [2] was “inactive” each time.
For `COC(=O)c1ccccc1OC`, the Potency result in assay [1] and in assay [2] was “inactive” throughout.
As to `CN(C)CCCO[C@@H]1[C@H]2OC(C)(C)O[C@H]2O[C@@H]1C(O)CO` (some centres undefined), the Potency entry in assay [1] and in assay [2] was “inactive” each time.
In the case of `CCCCCCCCCCCCCCCCO`, the Potency entry in assay [1] and in assay [2] was “inactive” in each case.
Consider `O=C(/C=C/c1ccccc1)NCCO`, for which the Potency result in assay [1] and in assay [2] was “inactive” in each case.
As for `CC1(O)CSC(C)(O)CS1` (centres undefined), the Potency result in assay [1] and in assay [2] was “inactive” throughout.
`c1ccc2[nH]c(-c3cscn3)nc2c1`: the Potency result in assay [1] and in assay [2] was “inactive” throughout.
With `NC(=O)N[C@@H](CCC(=O)O)C(=O)O`, the Potency entry in assay [1] and in assay [2] was “inactive” throughout.
With `C=CC(=C)CCCC(C)(C)OC(C)=O`, the Potency result in assay [1] and in assay [2] was “inactive” in each case.
In the case of `CCCO`, the Potency entry in assay [1] and in assay [2] was “inactive” in each case.
Turning to `CCCCCCCC(=O)OC`, the Potency result in assay [1] and in assay [2] was “inactive” throughout.
Take `Cc1cc(C)c(N=Nc2c(O)c(S(=O)(=O)O)cc3cc(S(=O)(=O)O)ccc23)cc1C`: in assay [1], the viability change, negative = cytotoxic was 13% [at 8.39 µM]. Further, the activity change, negative = cytotoxicity in assay [2] is 4.39% [at 8.39 µM].
On to `N=C1N=C(N)c2ccccc21`, for which the Potency result in assay [1] and in assay [2] was “inactive” in each case.
`CC(C)(CC(=O)O)C(=O)O`: the Potency result in assay [1] and in assay [2] was “inactive” throughout.
As to `CCCC1O[C@@H]2C[C@H]3[C@@H]4CCC5=CC(=O)C=C[C@]5(C)[C@H]4[C@@H](O)C[C@]3(C)[C@]2(C(=O)CO)O1` (some centres undefined), the Potency entry in assay [1] and in assay [2] was “inactive” in each case.
Consider `C=CC(C)(C)CC(=O)OC`, for which the Potency result in assay [1] and in assay [2] was “inactive” each time.
Take `CN(C)CCc1c[nH]c2ccc(CS(=O)(=O)N3CCCC3)cc12`: the Potency entry in assay [1] and in assay [2] was “inactive” in each case.
As to `C[Si]1(C)O[Si](C)(C)O[Si](C)(C)O[Si](C)(C)O1`, the Potency entry in assay [1] and in assay [2] was “inactive” throughout.
As to `CCOC(=O)C(C)(C)C`, the Potency entry in assay [1] and in assay [2] was “inactive” throughout.
Turning to `CN(C)CCN(Cc1ccsc1)c1ccccn1`, the Potency entry in assay [1] and in assay [2] was “inactive” each time.
`CNCCCC1c2ccccc2C=Cc2ccccc21`: the Potency result in assay [1] and in assay [2] was “inactive” in each case.
`COc1ccccc1OCC1CNC(=O)O1` (centres undefined): the Potency result in assay [1] and in assay [2] was “inactive” throughout.
As for `CCCCC(CC)COCCCN` (centres undefined), the Potency result in assay [1] and in assay [2] was “inactive” throughout.
For the compound `CCN(CC)c1ccc2c(c1)Oc1cc(N(CC)CC)ccc1C21OC(=O)c2ccccc21`, the Potency result in assay [1] and in assay [2] was “inactive” each time.
Turning to `C=CC(C)CCC=C(C)C` (centres undefined), the Potency result in assay [1] and in assay [2] was “inactive” each time.
With `CCCN(CCC)CCc1cccc2c1CC(=O)N2`, the Potency result in assay [1] and in assay [2] was “inactive” in each case.
As for `CC(C)(c1ccc(Oc2ccc3c(c2)C(=O)OC3=O)cc1)c1ccc(Oc2ccc3c(c2)C(=O)OC3=O)cc1`, the Potency entry in assay [1] and in assay [2] was “inactive” each time.
Turning to `Nc1ccc2ccccc2c1S(=O)(=O)O`, the Potency result in assay [1] and in assay [2] was “inactive” each time.

These data come from PubChem BioAssay (Tox21).
